One may read the AC50 as the midpoint of the concentration-response curve, whichever way the signal moves.

15 molecules from PubChem BioAssay (EPA / NIEHS) can be followed below.

Calls of active or inactive are those of the source. Rule for the calls: active = hit-call score of the fitted dose curve at least 0.9, where 1 is the maximum; inactive = score below 0.9.

Read-out in one experiment: Decorin, DCN (gene 1634)
Kind of experiment: BSK_MyoF_Decorin: BioMAP Diversity Plus: MyoF Assay for Decorin Biomarker Activity (AID 2284265). As to conditions: primary human lung fibroblasts. The essentials:
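ELISA readout of decorin, 24 h post-dosing; primary human lung fibroblast (MyoF) culture; gain-of-signal fit vs DMSO baseline.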

Experiment [1] is described as follows: BSK_MyoF_SRB: Viability Assessment in the BioMAP Diversity Plus: MyoF Assay (AID 2284267).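 Note: total protein by SRB absorbance in parallel cultures as cytotoxicity measure; cells assessed 24 h after compound addition.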 As to conditions: primary human lung fibroblasts. The essentials: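 In this viability endpoint, fibroblasts from human lung are treated for 24 h, TCA-fixed, SRB-stained (0.1%) and read at 560 nm. Gain of signal relative to DMSO defines activity.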
Read-out in experiment [2]: Matrix Metallopeptidase 1 (MMP1), MMP1 (gene 4312)
Kind of experiment: BSK_MyoF_MMP1: BioMAP Diversity Plus: MyoF Assay for Matrix Metallopeptidase 1 (MMP1) Biomarker Activity (AID 2284268). To be noted: primary human lung fibroblasts. The essentials: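 Cells: human lung fibroblasts. Exposure: 24 h chemical dosing. Detection: ELISA for MMP1. Analysis: upward fitting against DMSO negative control.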

Read-out in experiment [3]: TIMP metallopeptidase inhibitor 1 (TIMP1), TIMP1 (gene 7076)
Kind of experiment: BSK_MyoF_TIMP1: BioMAP Diversity Plus: MyoF Assay for TIMP metallopeptidase inhibitor 1 (TIMP1) Biomarker Activity (AID 2284269). To be noted: primary human lung fibroblasts. The essentials:
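ELISA read-out of TIMP-1 from primary human lung fibroblast cultures 24 h after compound dosing; gain of signal relative to DMSO vehicle baseline defines activity.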

Experiment [4] in a line: IUF_NPC2c_oligodendrocyte_migration_120hr: Leibniz Research Institute for Environmental Medicine (IUF) 120-hour Neural Progenitor Cell Migration Assay for Oligodendrocyte Migration (NPC2c) (AID 2284297).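 Note: O4-positive oligodendrocyte migration distance divided by radial glia migration distance.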 The essentials: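 hNPC spheres (GW 16-19 cortex), PDL/laminin, DMEM/F12 3:1 + 1% N2, 37C. Dosing day 0–5, half feed day 3, DMSO ≤0.1%. Fixed 120 h; O4 ICC + Hoechst, HCI. Readout: mean oligodendrocyte distance from sphere edge / radial glia distance.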

Experiment [5] is described as follows: IUF_NPC2a_radial_glia_migration_120hr: Leibniz Research Institute for Environmental Medicine (IUF) 120-hour Neural Progenitor Cell Migration Assay for Radial Glia Migration (NPC2a) (AID 2284298). The essentials:
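Hoechst-stained nuclei imaged at 120 h; algorithm maps sphere core by densest nuclei, sets migration edge at density threshold, gives radial glia migration distance (um) per well vs DMSO. hNPC spheres (0.3 mm), PDL/laminin, DMEM/F12 3:1 + 1% N2.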

Experiment [6] in a line: IUF_NPC2a_radial_glia_migration_72hr: Leibniz Research Institute for Environmental Medicine (IUF) 72-hour Neural Progenitor Cell Migration Assay for Radial Glia Migration (NPC2a) (AID 2284299). The essentials:
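Spheres of human primary neural progenitors migrate on poly-D-lysine/laminin under compound exposure at 37C, 5% CO2. The 72 h radial glia migration distance comes from brightfield images, measured manually.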

Experiment [7] in a line: IUF_NPC2b_neuronal_migration_120hr: Leibniz Research Institute for Environmental Medicine (IUF) 120-hour Neural Progenitor Cell Migration Assay for Neuron Migration (NPC2b) (AID 2284300). The essentials:
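hNPC spheres, PDL/laminin, DMEM:F12 3:1 + 1% N2, 37C/5% CO2; 7 concentrations + solvent control (DMSO ≤0.1%), 5 d exposure, half-feed day 3. Fix 120 h, TUBB3 ICC, HCI: mean neuron migration distance ÷ glia distance.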

A short description of experiment [8]: IUF_NPC3_neuronal_differentiation_120hr: Leibniz Research Institute for Environmental Medicine (IUF) 120-hour Neuronal Differentiation Assay (NPC3) (AID 2284301). The essentials: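 Value is percent TUBB3-positive neurons among Hoechst-stained nuclei in the migration area, scored by trained CNN after 120 h differentiation. Primary hNPC spheres on poly-D-lysine/laminin, N2 medium, continuous dosing from day 0, half-refeed day 3; DMSO reference.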

Read-out in experiment [9]: Intercellular Adhesion Molecule 1 (ICAM1), ICAM1 (gene 3383)
Kind of experiment: BSK_BE3C_ICAM1: BioMAP Diversity Plus: BE3C Assay for Intercellular Adhesion Molecule 1 (ICAM1) Biomarker Activity (AID 2284278).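 Note: cell-surface ICAM-1 protein level quantified by ELISA.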 As to conditions: primary human bronchial epithelial cells. The essentials:
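hu bronchial epithelial primary cells, 24 h cpd exposure, ICAM-1 ELISA; gain-of-signal fit vs DMSO baseline.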

Read-out in experiment [10]: Interferon-inducible T-cell alpha chemoattractant (ITAC), CXCL11 (gene 6373)
Kind of experiment: BSK_BE3C_ITAC: BioMAP Diversity Plus: BE3C Assay for Interferon-inducible T-cell alpha chemoattractant (ITAC) Biomarker Activity (AID 2284279). To be noted: primary human bronchial epithelial cells. The essentials: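 ELISA read-out of I-TAC after 24 h chemical dosing of human lung primary bronchial epithelial cells; gain-of-signal fit vs DMSO baseline. Parallel SRB total-protein staining (0.1% SRB, 10% TCA fixation, 560 nm) assessed cytotoxicity.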

Read-out in experiment [11]: Interleukin-8 (IL8), CXCL8 (gene 3576)
Kind of experiment: BSK_BE3C_IL8: BioMAP Diversity Plus: BE3C Assay for Interleukin-8 (IL8) Biomarker Activity (AID 2284280). To be noted: primary human bronchial epithelial cells. The essentials:
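Primary human bronchial epithelial cells (BE3C system) were exposed to test chemical for 24 h, and IL-8 levels were then measured by ELISA. Activity was fitted in the positive (gain-of-signal) direction against a DMSO negative-control baseline.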

Read-out in experiment [12]: Epidermal growth factor receptor (EGFR), EGFR (gene 1956)
Kind of experiment: BSK_BE3C_EGFR: BioMAP Diversity Plus: BE3C Assay for Epidermal growth factor receptor (EGFR) Biomarker Activity (AID 2284281). As to conditions: primary human bronchial epithelial cells. The essentials: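 Human primary bronchial epithelial cells were exposed to compound for 24 h, and cell-surface EGFR was then quantified by ELISA. Activity was fitted in the positive direction against the DMSO vehicle baseline.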

Read-out in another experiment: KRT18 (gene 3875)
Kind of experiment: BSK_BE3C_Keratin818: BioMAP Diversity Plus: BE3C Assay for Keratin 818 Biomarker Activity (AID 2284282). To be noted: primary human bronchial epithelial cells. The essentials: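 In this multiplexed primary-cell system, bronchial epithelial cells were dosed and harvested at 24 h. Keratin 8/18 was determined by ELISA and analysed for increases over DMSO controls.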

Read-out in experiment [13]: Matrix Metallopeptidase 9 (MMP9), MMP9 (gene 4318)
Kind of experiment: BSK_BE3C_MMP9: BioMAP Diversity Plus: BE3C Assay for Matrix Metallopeptidase 9 (MMP9) Biomarker Activity (AID 2284283). As to conditions: primary human bronchial epithelial cells. The essentials: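 ELISA read-out of MMP-9 after 24 h compound exposure of human lung bronchial epithelial primary cells (BE3C). Fit in gain direction vs DMSO negative control; total protein by SRB in parallel cultures flagged overt cytotoxicity.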

Read-out in experiment [14]: Plasminogen activator inhibitor-1 (PAI1), SERPINE1 (gene 5054)
Kind of experiment: BSK_CASM3C_PAI1: BioMAP Diversity Plus: CASM3C Assay for Plasminogen activator inhibitor-1 (PAI1) Biomarker Activity (AID 2284284).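 Note: PAI-1 protein level measured by ELISA 24 h after dosing.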 As to conditions: primary human coronary artery smooth muscle cells.

Read-out in experiment [15]: Monocyte Chemoattractant Protein-1 (MCP1), CCL2 (gene 6347)
Kind of experiment: BSK_hDFCGF_MCP1: BioMAP Diversity Plus: hDFCGF Assay for Monocyte Chemoattractant Protein-1 (MCP1) Biomarker Activity (AID 2284285). As to conditions: primary human foreskin fibroblasts. The essentials:
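MCP-1 ELISA readout was taken 24 hours after dosing primary human dermal fibroblasts in the hDFCGF system, with DMSO as baseline. Parallel sulforhodamine B staining of total protein tracked overt cytotoxicity.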

Read-out in experiment [16]: Intercellular Adhesion Molecule 1 (ICAM1), ICAM1 (gene 3383)
Kind of experiment: BSK_hDFCGF_ICAM1: BioMAP Diversity Plus: hDFCGF Assay for Intercellular Adhesion Molecule 1 (ICAM1) Biomarker Activity (AID 2284287). To be noted: primary human foreskin fibroblasts. The essentials:
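ICAM-1 ELISA readout 24 h after dosing, DMSO as baseline, in human dermal foreskin fibroblast cultures. Cytotoxicity checked in parallel wells by SRB staining (0.1% SRB, 10% TCA fixation, 560 nm).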

Read-out in experiment [17]: TIMP metallopeptidase inhibitor 2 (TIMP2), TIMP2 (gene 7077)
Kind of experiment: BSK_hDFCGF_TIMP2: BioMAP Diversity Plus: hDFCGF Assay for TIMP metallopeptidase inhibitor 2 (TIMP2) Biomarker Activity (AID 2284289). To be noted: primary human foreskin fibroblasts. The essentials:
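Primary human foreskin fibroblasts in the hDFCGF system, dosed for 24 h; TIMP-2 level measured by ELISA, fitted in the positive direction against DMSO; cytotoxicity checked in parallel by sulforhodamine B total protein staining.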

Read-out in experiment [18]: Thrombomodulin, THBD (gene 7056)
Kind of experiment: BSK_LPS_Thrombomodulin: BioMAP Diversity Plus: LPS Assay for Thrombomodulin Biomarker Activity (AID 2284296). The essentials:
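Thrombomodulin on the surface of LPS-activated endothelial/PBMC co-cultures was quantified by ELISA at 24 hours post-dosing, with DMSO as baseline. Parallel SRB total-protein staining flagged overt cytotoxicity.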

In the case of `Cc1ccc2nc3sc(=O)sc3nc2c1`, the half-maximal activity concentration (AC50) in the experiment with Decorin, DCN (gene 1634) is 5 µM (active); in [2], 5 µM (active). Besides, the result in experiment [1] and in experiment [3] was inactive.

With `CNC(=O)CSP(=O)(OC)OC`, the call in [4], in experiment [5], in experiment [6], in [7] and in experiment [8] was inactive.

In the case of `OCCCCO`, the result (in experiment [9]; in experiment [10]; in [11]; in experiment [12]; in the experiment with KRT18 (gene 3875); in experiment [13]) was inactive. The outcome in experiment [14], in [15], in experiment [16], in [17] and in experiment [18] was inactive.

`O=S1OC[C@@H]2[C@H](CO1)[C@]1(Cl)C(Cl)=C(Cl)[C@@]2(Cl)C1(Cl)Cl` (stereo partly specified): the outcome in [4], in experiment [5], in experiment [6], in experiment [7] and in experiment [8] was inactive.

Consider `O=S(=O)(C(Cl)(Cl)Cl)C(Cl)(Cl)Cl`, for which the AC50 is 3.37 µM (active) with Decorin, DCN (gene 1634); 3.81 µM (active) in experiment [1]; 7.05 µM (active) in experiment [2]; 2.93 µM (active) in experiment [3].

Regarding `Cc1cccc(OP(=O)(Oc2cccc(C)c2)Oc2cccc(C)c2)c1`, the outcome was “inactive” with Decorin, DCN (gene 1634); “inactive” in experiment [1]; “inactive” in [2]; “inactive” in experiment [3].

For the molecule `CCOP(=O)(OCC)SCCSCC`, the outcome is “inactive” with Decorin, DCN (gene 1634); “inactive” in experiment [1]; “inactive” in experiment [2]; “inactive” in [3].

In the case of `OC(Cc1ccccc1Cl)(Cn1cncn1)C1(Cl)CC1` (stereo unspecified), the outcome in the experiment with Decorin, DCN (gene 1634) is “inactive”; in [1], “inactive”; in [2] it was “inactive”; in experiment [3] it was “inactive”.

Take `Oc1cccc(-c2ccccc2)c1`: the outcome with Decorin, DCN (gene 1634) was “inactive”; in experiment [3], “inactive”. Further, the concentration at half-maximal activity (AC50) was 31.1 µM (active) in experiment [1] and 31.2 µM (active) in experiment [2].

In the case of `CC(C)(C)c1cc([N+](=O)[O-])cc(C(C)(C)C)c1O`, the outcome with Decorin, DCN (gene 1634) was “inactive”; in experiment [1] it was “inactive”; in experiment [2] it was “inactive”; in [3], “inactive”.

Turning to `CCOCn1c(-c2ccc(Cl)cc2)c(C#N)c(Br)c1C(F)(F)F`, the call in experiment [4] was inactive. The AC50 in experiment [5] was 63.4 µM (active); in experiment [6], 36.6 µM (active); in [7] it was 35.4 µM (active); in experiment [8], 5.42 µM (active).

`NC(=O)CCl`: the outcome is “inactive” in the experiment with Decorin, DCN (gene 1634); “inactive” in [1]; “inactive” in [2]; “inactive” in [3].

Consider `Nc1c(Oc2ccccc2)cc(O)c2c1C(=O)c1ccccc1C2=O`, for which the outcome with Decorin, DCN (gene 1634) was “inactive”; in [1], “inactive”; in [2], “inactive”; in [3], “inactive”.

In the case of `CC(C)(COCC1CO1)COCC1CO1` (stereo unspecified), the outcome is “inactive” with Decorin, DCN (gene 1634); “inactive” in experiment [1]; “inactive” in experiment [2]; “inactive” in experiment [3].

On to `CS(=O)(=O)c1ccc(C(=O)C2C(=O)CCCC2=O)c(Cl)c1COCC(F)(F)F`, for which the call in [4], in experiment [5], in experiment [6], in experiment [7] and in experiment [8] was inactive.
